This passage reports outcome results from PubChem BioAssay (NCATS).

Structures are written as SMILES. Activity calls are given as the source filed them. Calls follow the shape of the dose curve; as a rule, active = well fitted activation curve with a large enough effect; inconclusive = small, poorly fitted or top-dose-only effect; inactive = flat fitted curve, though single readings scatter.

A short description of the experiment: Cellular Toxicity (caspase-3) SHSY5Y (AID 657). The settings on record: SH-SY5Y caspase-3 activation, DMSO zero, 10 µM staurosporine = 100%; series mostly up to 91.7 µM. The text has this:
NIH Chemical Genomics Center [NCGC]
NIH Molecular Libraries Screening Centers Network [MLSCN]
National Institutes of Environmental Health Sciences [NIEHS]
National Toxicology Program [NTP]
We have developed a 1536-well cell-based assay for quantitative high throughput screening (qHTS) against a number of cell lines to determine in vitro caspase 3/7 activity of small molecules. This particular assay uses the SH-SY5Y cell line which is derived from human neuroblastoma.
NCGC Assay Protocol Summary:
The Caspase-Glo 3/7 assay (Promega) is a homogeneous method to measure caspase-3 and caspase-7 activities in cultured cells. The quantitation of caspase 3/7 activity is based on the cleavage of a peptide-aminoluciferin substrate. After caspase cleaves the substrate the free aminoluciferin is liberated and serves as the substrate of luciferase, which generates the light. The luminescent signal is proportional to the amount of caspase 3/7 activity present.
Using the Caspase-Glo 3/7 assay, the amount of caspase 3/7 activity was measured in the SH-SY5Y cell line with complete culture medium following compound treatment for 16 hours. The assay was performed in opaque white 1536-well plates. In the screen, staurosporine and doxorubicin were used as positive controls. Library compounds were measured for their ability to cause the activation of caspase 3/7 in the cell line, as reflected by an increase in luminescence signal, in a concentration-dependent manner. Data were normalized to the controls for basal activity (DMSO only) and 100% stimulation (10 uM staurosporine). AC50 values were determined from concentration-response data modeled with the standard Hill equation.
qHTS protocol for caspase 3/7 assay in SH-SY5Y cells
[Step] [Parameter] [Value] [Description]
1. Reagent; 5 uL; 1500 SH-SY5Y cells/well
2. Time; 5 hr; 37 °C incubation
4. Controls; 23 nL; doxorubicin 7 pM to 100 uM & staurosporine 1.4 pM to 20 uM
5. Time; 16 hr; 37 °C incubation
6. Reagent; 5 uL; Caspase-Glo 3/7 reagent
7. Time; 1 hr; Room Temperature
8. Detection; Luminescence; Viewlux plate reader
Keywords: caspase 3/7, apoptosis, SH-SY5Y cell line, luminescence, NTPHTS, NTPHTS_NCGC, NIEHS, EPA, DSSTox, MLSMR, MLSCN, NIH Roadmap, qHTS, NCGC
As for `Cc1ccc(N)c(N)c1`, the molecule was classed as inactive.
Next, `O=P(OCCCl)(OCCCl)OCCCl`: “inactive”; `CN(C)c1ccc(N(C)C)cc1`: “inactive”; `OCC(Cl)CCl` (stereo not given): “inactive”.
For the molecule `ClCCOCOCCCl`, the molecule was called inactive.
Next, `O=C(Cc1ccccc1)OCc1ccccc1`: “inactive”; `CSSC`: “inactive”.
Next, `[C-]1=CC=CC1.[C-]1=CC=CC1.[Cl-].[Cl-].[Ti+4]`: “inactive”.
Next, `ClC(Cl)(Cl)C(Cl)(Cl)Cl`: “inactive”.
For `CC(C)(OOC(C)(C)c1ccccc1)c1ccccc1`, the result was inactive.
Next, `CC(C)(C)OOC(=O)c1ccccc1`: “inactive”; `ClC(Cl)Br`: “inactive”; `Nc1cc(Cl)ccc1Cl`: “inactive”.
Next, `C=CCOCC1CO1` (stereo not given): “inactive”.
For `CN=C=O` the value was “inactive”; for `C=CC(=O)OCCN(C)C`, “inactive”; for `ClCc1ccccn1`, “inactive”.
`O=[N+]([O-])CCO`: the call was inactive.
`Cc1cc(-c2ccc(N)c(C)c2)ccc1N`: the molecule was classed as inactive.
For `C=CCCl` the value was “inactive”; for `C=CC(=O)OCC(C)C`, “inactive”; for `Oc1cccc(Cl)c1`, “inactive”.
Turning to `CC(C)(C)c1ccccc1O`, the molecule was classed as inactive.
For `N#CC(Br)Br` the value was “inactive”; for `ClCCOCCCl`, “inactive”; for `C=COC(C)=O`, “inactive”.
For `Oc1cc(Cl)cc(Cl)c1` the value was “inactive”.
Regarding `Nc1ccccc1-c1ccccc1`, the result was inactive.
Next, `Oc1c(Cl)cccc1Cl`: “inactive”; `CC(Cl)CCl` (stereo not given): “inactive”; `O=[N+]([O-])c1c(Cl)c(Cl)c(Cl)c(Cl)c1Cl`: “inactive”.
Next, `CCC(Cl)[N+](=O)[O-]` (stereo not given): “inactive”; `C/C=C/CC#N`: “inactive”.
Take `CC(C)CON=O`: the outcome was inactive.
On to `Nc1ccc([N+](=O)[O-])cc1[N+](=O)[O-]`, for which the outcome was inactive.
Next, `CCCCCCCCCCCOC(=O)c1ccccc1C(=O)OCCCCCCCCCCC`: “inactive”.
For `Cl/C=C\Cl` the value was “inactive”; for `O=S(=O)(O)F`, “inactive”.
For `c1ccc(Nc2ccc(Nc3ccccc3)cc2)cc1` the value was “inactive”; for `c1ccoc1`, “inactive”.
